# Bioassay records as filed in PubChem BioAssay.
# MCF10A rerep: DNA re-replication induction in MCF 10a cells; AID 624296; MCF 10A DNA re-replication, Hoechst nuclear intensity, 48 h; Potency, µM (highest dose often 46.1 µM), for the others: at the highest dose activity, positive = re-replication, actives largely listed as activators; hit rate 2.9% among 350,000; also: % of control where 0% means no effect; nearly all actives have a fitted effect of over 50% in size
# SW480 rereplic: induces DNA re-replication in SW480 colon adenocarcinoma cells; SW480 DNA re-replication, Hoechst DNA content imaging, 48 h; Potency, µM (top dose mostly 46.1 µM), without a hit: top-dose re-replication activation, most hits filed as activators; hit rate 1.8% among 340,000; AID 624297; also: % of control where 0% means no effect; nearly all actives have a fitted effect of over 55% in size
#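 Per well, 250 cells were exposed to pinned compound for 48 hr. Nuclear DNA was visualised with Hoechst (40 min, 37 C) and total object intensity recorded by fluorescence scanning.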
# KB-3-1 cytotox: kills parental KB-3-1 adenocarcinoma cells. hit rate 1.4% among 400,000. Potency, µM (doses to about 46.1 µM), actives largely listed as cytotoxic. KB-3-1 viability, CellTiter-Glo ATP luminescence, 72 h; also: % is scaled to controls: 0 for no effect and ±100 for the full control effect; nearly all actives have a fitted effect of over 60% in size
#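 Here the drug-naive KB-3-1 line serves as comparator for MDR sub-line selectivity; cells received compound titrations, 72 h at 37 °C, then CellTiter-Glo readout.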
# HT1080NT lethal: kills 2HG-producing HT-1080-NT fibrosarcoma cells. hit rate 1.6% among 360,000. HT-1080-NT fibrosarcoma viability, CellTiter-Glo ATP luminescence, 48 h. Potency, µM (doses to about 46.1 µM), without a hit: top-dose activity, negative = less viability, hits mostly cytotoxic;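 also: NT is the 2HG producing partner of a matched IDH1 knockdown line; 0% = DMSO-treated cells and -100% = media-only wells without cells; nearly all actives have a fitted effect of over 55% in size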
#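 750 cells/well, RPMI + 5% FBS; 2 h settle, compound pin-transfer, 48 h at 37 degrees C. CellTiter-Glo 10 min RT, luminescence. Normalized to DMSO and media-only wells.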
# KB-V1 cytotox: kills drug-selected multidrug resistant KB-V1 cells; AID 1347076; KB-V1 MDR cells viability, CellTiter-Glo, 72 h; Potency, µM (doses to about 46.1 µM), actives largely listed as cytotoxic; hit rate 3.4% among 400,000; also: % is scaled to controls: 0 for no effect and ±100 for the full control effect; nearly all actives have a fitted effect of over 60% in size
#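 Cells of the MDR subline KB-V1 are plated, dosed with compound at multiple concentrations, and incubated 72 h at 37 degrees C; CellTiter-Glo is then added and luminescence read after 10 min.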
# HT1080 IDH1KD tx: toxicity to HT-1080 IDH1 knockdown cells (counter line); HT-1080 IDH1 knockdown viability, ATP luminescence, 48 h; Potency, µM (titrated, usually from 46.1 µM), for inactives: top-dose activity, negative = toxicity, most hits filed as cytotoxic; hit rate 2% among 360,000; AID 686971;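 also: 0% = DMSO wells and -100% = cell-free medium wells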
#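 Assay cells: HT-1080 with IDH1 knockdown, 750 per well, RPMI/5% FBS. Exposure: 48 h at 37 °C following 2 h pre-incubation. Read: CellTiter-Glo luminescence; fitted concentration-response, curve class assigned.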
# Numbers without * were called inactive; i = inactive; ? = inconclusive; nt = no result shown; [ ] = another dose, or the depositor's remark. Only some compounds are listed: those with a hit (about 7.9% of all), similar ones and a draw of the others. Calls follow the shape of the dose curve; as a rule, active = well fitted curve in the direction sought with a large enough effect; inconclusive = small, poorly fitted or top-dose-only effect, or another doubt; inactive = no such curve, though single readings can be large; an effect the other way counts as inactive or inconclusive. Potency is read from the fitted curve at half-maximal effect.
SMILES,MCF10A rerep,SW480 rereplic,KB-3-1 cytotox,HT1080NT lethal,KB-V1 cytotox,HT1080 IDH1KD tx
O=C(COC(=O)CC1CC2CCC1C2)Nc1ccc(F)cc1 (centres undefined),-2%,-8%,i,-2%,?,-2%
COc1ccc(/C=C/C(=O)c2ccc3c(c2)OCO3)cc1OC,?,?,i,1%,?,-7%
COc1cccc(-c2cnc3c(NC=O)cc(-c4cccc(C(=O)N(C)C)c4)cn23)c1,nt,nt,i,-21%,23µM*,?
Cc1ccc(OCc2nnc(SCc3ccc(C#N)cc3)n2-c2ccc(C)cc2)cc1,?,8%,i,?,i,11µM*
S=c1[nH]cc(-c2ccccc2)n1-c1ccccc1Cl,8%,-3%,i,7%,13µM*,-1%
O=C(CN(C1CCCCC1)S(=O)(=O)c1ccc(F)cc1)NCC1CCCO1 (centres undefined),?,1.2µM*,4.6µM*,3.7µM*,?,4.6µM*
COC(=O)c1cc(C)cc(=O)o1,-3%,-28%,i,4%,i,12%
Cn1c(SC/C=C/c2ccccc2)nnc1-c1cccs1,2%,-3%,i,3%,i,21%
Cc1nc2ncccn2c1-c1csc(NCc2ccco2)n1,21%,-17%,?,-11%,16µM*,-1%
COC(=O)c1[nH]c2ccc(F)cc2c1NS(=O)(=O)c1ccc(OC)cc1,7.3µM*,4.6µM*,2.6µM*,5.2µM*,7.3µM*,?
COC(=O)[C@@]12C[C@@H](CC(=O)NCCc3ccccc3OC)C(=O)N(Cc3ccccc3)C1=CCC(C)(C)C2,nt,nt,i,?,12µM*,?
Nc1ccc(-c2nc3c(ccc4ccccc43)[nH]2)cc1,23µM*,1%,i,-1%,i,5%
COc1ccccc1-n1ccnc(SCC(=O)NCc2ccccc2Cl)c1=O,5%,2%,i,-5%,21µM*,-8%
Cn1ncc2c(Nc3ccc(-c4ccccc4)cc3)ncnc21,29%,?,i,11µM*,i,?
O=C(CN1C(=O)C2CC=CCC2C1=O)OCC(=O)c1ccc(Cl)c([N+](=O)[O-])c1 (centres undefined),23µM*,?,i,1%,?,2%
CCc1ccc(C(=O)C(C)CN2CCCCC2)cc1 (centres undefined),9%,?,nt,nt,nt,nt
COc1cc(OC)c(NC(=O)CCc2nc(-c3ccc(C)cc3)no2)cc1Cl,22%,-1%,?,-3%,i,-7%[9.24 µM]
CCNc1ccc(Br)cc(C(=O)/C=C/c2c(Cl)cccc2Cl)c1=O,23µM*,?,?,?,i,?
CCN(CC(=O)Nc1ccc2c(c1)OCCO2)C(=O)/C=C/c1ccc([N+](=O)[O-])cc1,21%,-2%,i,7%,21µM*,15%
COc1ccc(F)cc1C(=O)C1CCCN(Cc2cn(C)c3ccccc23)C1 (centres undefined),9.2µM*,15µM*,i,?,i,?
NC(=O)c1c(NC(=O)c2cc(-c3ccc(F)cc3)on2)sc2c1CCCC2,nt,nt,i,nt,i,nt
Cc1cccc(C(=O)Oc2ccc(/C=N/O)cc2)c1,1%,5%,i,-5%,i,-21%
OCCN1CCN(c2ncnc3c2c(-c2ccccc2)cn3-c2ccc(F)cc2)CC1,1%,-5%,i,?,i,18µM*
CC1CC(C)CN(CCCNC(=O)c2ccc(CNS(=O)(=O)c3ccc(F)cc3)cc2)C1 (centres undefined),-4%,3%,i,-20%,i,-14%
COC(=O)C1=C(C)NC(=S)NC1c1ccc(-c2cccc(Cl)c2)o1 (centres undefined),?,18µM*,i,23%,i,28%
SMILES,MCF10A rerep,SW480 rereplic,KB-3-1 cytotox,HT1080NT lethal,KB-V1 cytotox,HT1080 IDH1KD tx
COc1ccc(C)cc1NC(=O)c1ccc(S(=O)(=O)N2CCOCC2)cc1,-1%,-4%,i,-6%,16µM*,-1%
COc1ccc(NC(=O)COC(=O)C2=COCCO2)cc1OC,0%,-6%,i,1%,i,0%
O=C(Nc1sc2c(c1C(=O)NC1CCCCC1)CCC2)c1ccco1,20%,24%,i,16%,i,22%
C[C@H](CO)N1C[C@H](C)[C@@H](CN(C)Cc2ccccc2)OCCCC[C@H](C)Oc2ccc(N(C)C)cc2C1=O,nt,nt,i,1%,i,-1%
Cc1ccc(-n2c(Cc3ccccc3)nnc2SCC(=O)NNC(=O)Cc2ccccc2)cc1,21%,3%,i,-2%,i,10%
O=C(CN1CCCCC1)Nc1ccc(NC(=O)c2ccccc2Cl)cc1Cl,?,-50%,23µM*,-1%,4.6µM*,-1%
COc1ccc(C(=O)c2sc(Nc3ccccc3)c(C(=O)Nc3ccc(OC)c(OC)c3)c2N)cc1,-2%,7%,i,-10%,i,-28%
COc1ccc(NC(=O)C2CC(=O)N(Cc3ccc(C)cc3)C2)cc1S(=O)(=O)N1CCCCC1 (centres undefined),13%,-19%,i,2%,i,0%
CCOC(=O)c1c(C)[nH]c(-c2csc(N)n2)c1C,16µM*,?,?,6.5µM*,i,4.6µM*
O=C(/C=C/c1ccc2c(c1)OCO2)c1cccnc1,9%,?,?,-14%,i,-19%
CCN1CCN(C(=O)c2cc(-c3cccnc3)nc3ccc(Br)cc23)CC1,1%,-5%,i,4%,i,-1%
c1ccc(CCNc2ccnc3cc4ccccc4cc23)cc1,16µM*,16µM*,18µM*,18µM*,8.2µM*,21µM*
CCn1c(O)c(/C=N/N=C/c2ccccc2)c2ccc(C3=NNC(=O)CC3)cc21,16µM*,20%,?,-11%,?,?
Cc1ccc(N(CC(=O)Nc2ccc(F)c(Cl)c2)S(=O)(=O)c2c(C)noc2C)cc1,12µM*,9%,?,?,18µM*,?
COc1cc(OC)cc(-c2ncc3ccccn23)c1,?,-2%[9.22 µM],21µM*,-3%,?,-20%
C#CC(C)(O)C1CC(CC(=O)O)C1(C)C (centres undefined),-5%,3%,i,7%,i,2%
Cc1cccn2c(=O)c3cc(C(=O)NC(C)c4ccccc4)c(=N)n(CCCn4ccnc4)c3nc12 (centres undefined),21µM*,16µM*,?,?,i,?
Cc1cccc(NS(=O)(=O)c2ccc(C(=O)N3CCN(c4ccccc4O)CC3)cc2)c1C,23µM*,1%,?,1%,?,-3%
